Measured values as given in article PMC5540273 (PLoS ONE, 2017).

Tested on: MAP3K4
Conditions: concentration: 1 μM,replicates: in singlicate; n = 1
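Also: KINOMEscan kinase panel screen.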

Structure (SMILES) | %Inh
Cn1ccc2ncnc(Oc3ccc(NC(=O)Nc4cc(C(C)(C)C)on4)c(Cl)c3)c21 | 9%
CC(=O)Nc1ccc(-c2cc3ncnc(SCC(=O)O)c3s2)cc1 | 37%
CN(c1ccccc1CNc1nc(Nc2ccc3c(c2)CC(=O)N3)ncc1C(F)(F)F)S(C)(=O)=O | 6%
FC(F)(F)c1cc(Br)cc(Nc2nccc(-c3cnn4ncccc34)n2)c1 [GW810578] | 15%
O=C1NCCc2[nH]c(-c3ccncc3)cc21 | 3%
O=C(Nc1cccc(C(F)(F)F)c1)c1cccc(Oc2ccc3nccn3n2)c1 | 22%
Cc1ccc(CC(=O)N2CCc3cc(-c4cn(C)c5ncnc(N)c45)ccc32)cc1 [GSK2634758] | 90.3%
COC(=O)c1cccc(NC(=O)NC2CCN(c3ccnc(NCc4ccc(F)cc4)n3)CC2)c1 [GSK1379860] | 22%
Cn1ccc2ncnc(Oc3ccc(NC(=O)Nc4ccnc(C(F)(F)F)c4)c(Cl)c3)c21 | 0%
O=C(NOCC1CC1)c1cc(Br)c(F)c(F)c1Nc1ccc(I)cc1Cl | 0%
COc1ccc(Nc2nccc(N3CCC(NC(=O)c4cccc(C#N)c4)C3)n2)cc1 (centres unmarked) [GSK1379730] | 40%
COc1cccc(C2=C(Nc3cccc(Cl)c3)C(=O)NC2=O)c1 [SB-341556] | 15%
Cc1n[nH]c2cc(Nc3ccnc(Nc4cccc(CN5CCOCC5)c4)n3)ccc12 [GW682569] | 0%
C[C@@H]1CNc2c(sc3ccc4nc(-c5ccncc5)ccc4c23)C(=O)N1 | 0%
C[C@@H]1CCN(C(=O)N2CCCC2)C[C@@H]1N(C)c1ncnc2[nH]ccc12 | 7%
Cl.c1ccc(Oc2ccc(Nc3ccnc4cc(-c5ccc(CN6CCNCC6)o5)ccc34)cc2)nc1 [GW567142] | 0%
COc1cc2c(Nc3ccc(NC(=O)c4ccccc4)cc3)ncnc2cc1OCCCN1CCOCC1 [GSK301329] | 47%
c1ccc(Oc2ccc(Nc3ccnc4ccc(-c5ccccn5)cc34)cc2)cc1 [GW407034] | 17%
COc1cc2ncn(-c3cc(OCC4CCCCC4)c(C(N)=O)s3)c2cc1OC [GSK204559] | 0%

Structure (SMILES) | %Inh
C[C@@H]1CNc2c(sc3ccc4nc(-c5ccc(O)cc5)ccc4c23)C(=O)N1 | 16%
NC(=O)c1ccc(-c2cc3ncnc(SCC(=O)O)c3s2)cc1 | 0%
CS(=O)(=O)Nc1ccc(-c2ccnc3[nH]ccc23)cc1 [GSK993273] | 0%
N#Cc1cccc(C(=O)NC2CCN(c3ccnc(Nc4ccc(F)cc4)n3)C2)c1 (centres unmarked) [GSK1379708] | 33%
CS(=O)(=O)c1cccc(CNc2nc(Nc3ccc4c(c3)[C@@H]3C[C@@H]4CNC3=O)ncc2C(F)(F)F)c1 | 0%
COc1cc(Nc2nccc(N3CCC(NC(=O)c4cccc(C#N)c4)C3)n2)cc(OC)c1OC (centres unmarked) [GSK1379751] | 0%
CN1CCN(CCCNc2nccc(-c3c(-c4ccc(F)cc4)nn4cc(C(N)=O)ccc34)n2)CC1 [GW622475] | 16%
COc1cccc(OC)c1C(=O)Nc1cccc(-c2nn3ccccc3c2-c2ccnc(Nc3cccc(F)c3)n2)c1 [GSK361065] | 14%
CCOC(=O)N1CCC(n2cnc(-c3ccc(F)cc3)c2-c2ccnc(N)n2)CC1 [SB-219952] | 6%
COC(=O)Nc1nc2cc(Oc3ccc(NC(=O)Nc4cc(C(F)(F)F)ccc4Cl)cc3)ccc2[nH]1.Cl [GW697465] | 1%
CS(=O)c1ccc(-c2coc3ccc(-c4n[nH]c(=O)o4)cc23)cc1 (centres unmarked) | 5%
Cn1ccc2ncnc(Oc3ccc(NC(=O)Nc4cncc(C(F)(F)F)c4)c(Cl)c3)c21 | 3%
Nc1nccc(-c2ccc3c(N)n[nH]c3c2)n1 [GSK1034945] | 5%
NC(=O)Nc1sc(-c2ccc(F)cc2)cc1C(N)=O [GW789449] | 18%
CN1CCN(CCNc2nc3cc(Oc4ccc(NC(=O)Nc5cc(C(F)(F)F)ccc5F)cc4)ccc3[nH]2)CC1.Cl.Cl [GW768504] | 0%
Cl.Nc1n[nH]c2cc(-c3ccccn3)ccc12 [GSK2189892] | 0%
CCn1c(-c2nonc2N)nc2cncc(CNC3CCNCC3)c21.Cl [SB-747651] | 14%
Cn1ccc2ncnc(Oc3ccc(NC(=O)Nc4cccc(C(F)(F)F)c4)c(Cl)c3)c21 | 4%

Tested on: MAP4K2
Conditions: concentration: 1 μM,replicates: in singlicate; n = 1

Structure (SMILES) | %Inh
Cn1ccc2ncnc(Oc3ccc(NC(=O)Nc4cc(C(C)(C)C)on4)c(Cl)c3)c21 | 0%
CC(=O)Nc1ccc(-c2cc3ncnc(SCC(=O)O)c3s2)cc1 | 17%
CN(c1ccccc1CNc1nc(Nc2ccc3c(c2)CC(=O)N3)ncc1C(F)(F)F)S(C)(=O)=O | 17%
FC(F)(F)c1cc(Br)cc(Nc2nccc(-c3cnn4ncccc34)n2)c1 [GW810578] | 41%
O=C1NCCc2[nH]c(-c3ccncc3)cc21 | 52%
O=C(Nc1cccc(C(F)(F)F)c1)c1cccc(Oc2ccc3nccn3n2)c1 | 0%
Cc1ccc(CC(=O)N2CCc3cc(-c4cn(C)c5ncnc(N)c45)ccc32)cc1 [GSK2634758] | 3%
COC(=O)c1cccc(NC(=O)NC2CCN(c3ccnc(NCc4ccc(F)cc4)n3)CC2)c1 [GSK1379860] | 0%
Cn1ccc2ncnc(Oc3ccc(NC(=O)Nc4ccnc(C(F)(F)F)c4)c(Cl)c3)c21 | 0%
O=C(NOCC1CC1)c1cc(Br)c(F)c(F)c1Nc1ccc(I)cc1Cl | 0%
COc1ccc(Nc2nccc(N3CCC(NC(=O)c4cccc(C#N)c4)C3)n2)cc1 (centres unmarked) [GSK1379730] | 0%
COc1cccc(C2=C(Nc3cccc(Cl)c3)C(=O)NC2=O)c1 [SB-341556] | 0%
Cc1n[nH]c2cc(Nc3ccnc(Nc4cccc(CN5CCOCC5)c4)n3)ccc12 [GW682569] | 5%
C[C@@H]1CNc2c(sc3ccc4nc(-c5ccncc5)ccc4c23)C(=O)N1 | 70%
C[C@@H]1CCN(C(=O)N2CCCC2)C[C@@H]1N(C)c1ncnc2[nH]ccc12 | 0%
Cl.c1ccc(Oc2ccc(Nc3ccnc4cc(-c5ccc(CN6CCNCC6)o5)ccc34)cc2)nc1 [GW567142] | 0%
COc1cc2c(Nc3ccc(NC(=O)c4ccccc4)cc3)ncnc2cc1OCCCN1CCOCC1 [GSK301329] | 0%
c1ccc(Oc2ccc(Nc3ccnc4ccc(-c5ccccn5)cc34)cc2)cc1 [GW407034] | 0%
COc1cc2ncn(-c3cc(OCC4CCCCC4)c(C(N)=O)s3)c2cc1OC [GSK204559] | 0%

Structure (SMILES) | %Inh
C[C@@H]1CNc2c(sc3ccc4nc(-c5ccc(O)cc5)ccc4c23)C(=O)N1 | 85%
NC(=O)c1ccc(-c2cc3ncnc(SCC(=O)O)c3s2)cc1 | 0%
CS(=O)(=O)Nc1ccc(-c2ccnc3[nH]ccc23)cc1 [GSK993273] | 30%
N#Cc1cccc(C(=O)NC2CCN(c3ccnc(Nc4ccc(F)cc4)n3)C2)c1 (centres unmarked) [GSK1379708] | 0%
CS(=O)(=O)c1cccc(CNc2nc(Nc3ccc4c(c3)[C@@H]3C[C@@H]4CNC3=O)ncc2C(F)(F)F)c1 | 68%
COc1cc(Nc2nccc(N3CCC(NC(=O)c4cccc(C#N)c4)C3)n2)cc(OC)c1OC (centres unmarked) [GSK1379751] | 0%
CN1CCN(CCCNc2nccc(-c3c(-c4ccc(F)cc4)nn4cc(C(N)=O)ccc34)n2)CC1 [GW622475] | 0%
COc1cccc(OC)c1C(=O)Nc1cccc(-c2nn3ccccc3c2-c2ccnc(Nc3cccc(F)c3)n2)c1 [GSK361065] | 5%
CCOC(=O)N1CCC(n2cnc(-c3ccc(F)cc3)c2-c2ccnc(N)n2)CC1 [SB-219952] | 0%
COC(=O)Nc1nc2cc(Oc3ccc(NC(=O)Nc4cc(C(F)(F)F)ccc4Cl)cc3)ccc2[nH]1.Cl [GW697465] | 0%
CS(=O)c1ccc(-c2coc3ccc(-c4n[nH]c(=O)o4)cc23)cc1 (centres unmarked) | 2%
Cn1ccc2ncnc(Oc3ccc(NC(=O)Nc4cncc(C(F)(F)F)c4)c(Cl)c3)c21 | 0%
Nc1nccc(-c2ccc3c(N)n[nH]c3c2)n1 [GSK1034945] | 67%
NC(=O)Nc1sc(-c2ccc(F)cc2)cc1C(N)=O [GW789449] | 23%
CN1CCN(CCNc2nc3cc(Oc4ccc(NC(=O)Nc5cc(C(F)(F)F)ccc5F)cc4)ccc3[nH]2)CC1.Cl.Cl [GW768504] | 0%
Cl.Nc1n[nH]c2cc(-c3ccccn3)ccc12 [GSK2189892] | 0%
CCn1c(-c2nonc2N)nc2cncc(CNC3CCNCC3)c21.Cl [SB-747651] | 0%
Cn1ccc2ncnc(Oc3ccc(NC(=O)Nc4cccc(C(F)(F)F)c4)c(Cl)c3)c21 | 6%
